# Source: PubChem BioAssay
# This is a sample that favours compounds with a hit; in the whole collection about 22% have one here.
# LmPK inh: blocks Leishmania mexicana pyruvate kinase activity | Q27686 | actives 0.37% (n = 290,000) | Potency, µM (series often up to 57.5 µM), for the others: top-dose activity change, negative = inhibition, usual class: inhibitors | purified LmPK, Kinase-Glo ATP luminescence, 1 h | AID 1721; also: potency is read from the fitted curve at half-maximal effect; % is scaled to controls: 0 for no effect and ±100 for the full control effect
# Target sequence (Q27686 whole entry, looked up): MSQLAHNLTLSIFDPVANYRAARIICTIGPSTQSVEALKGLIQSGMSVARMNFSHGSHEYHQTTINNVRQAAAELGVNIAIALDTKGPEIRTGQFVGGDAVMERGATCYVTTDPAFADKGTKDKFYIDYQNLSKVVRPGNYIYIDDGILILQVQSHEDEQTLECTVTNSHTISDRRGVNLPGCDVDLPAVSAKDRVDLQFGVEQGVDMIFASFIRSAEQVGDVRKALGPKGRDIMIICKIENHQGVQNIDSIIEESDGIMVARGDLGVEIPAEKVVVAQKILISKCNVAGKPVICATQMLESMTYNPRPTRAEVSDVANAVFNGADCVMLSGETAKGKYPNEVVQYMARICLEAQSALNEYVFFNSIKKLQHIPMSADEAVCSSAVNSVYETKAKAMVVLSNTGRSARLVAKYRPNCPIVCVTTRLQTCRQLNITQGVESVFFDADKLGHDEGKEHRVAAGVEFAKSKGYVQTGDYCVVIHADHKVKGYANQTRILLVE
#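 In 50 mM imidazole pH 7.2 with 7 mM MgCl2, LmPK (0.1 nM) turned over PEP (0.5 mM) and ADP (0.1 mM) for 1 h at room temperature. Luciferase read-out of ATP.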
# Pf growth 48h: inhibits P. falciparum growth in the first generation, 48 h. P. falciparum luciferase growth in erythrocytes, 48 h. Potency, µM (series often up to 28.7 µM), without a hit: top-dose activity change, negative = inhibition, hits mostly inhibitors. actives 5.9% (n = 310,000); also: potency is read from the fitted curve at half-maximal effect; % is scaled to controls: 0 for no effect and ±100 for the full control effect
#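 First compound was added to culture medium, then infected red cells at 0.1% parasitemia and 2% hematocrit (final). After incubation at 37 C under 5% CO2, luciferase detection reagent was dispensed and light output recorded.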
# Pf growth 96h: P. falciparum growth inhibition at 96 hour, primary screen for plastid delayed-death inhibitors; P. falciparum luciferase reporter growth, 96 h; Potency, µM (doses to about 28.7 µM), without a hit: at the top dose activity change, negative = inhibition, usual class: inhibitors; actives 6.9% (n = 320,000); AID 504834; also: potency is read from the fitted curve at half-maximal effect; % is scaled to controls: 0 for no effect and ±100 for the full control effect
#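 Two-generation exposure (96 h) targets delayed-death phenotype. Reporter parasites carrying integrated firefly luciferase, in red cells at 2% hematocrit and 0.05% parasitemia final, kept at 37 C, 5% CO2; luminescence loss indicates inhibition.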
# CHX counter: counter-screen for Shiga toxin inhibitors: cycloheximide protein synthesis inhibition. cell reporter, cycloheximide protein synthesis inhibition counterscreen. AID 2314. actives 12% (n = 300,000). max response, %; in the data active = max response mostly above about 13%, no sharp cut-off; inactive = mostly below about 14%; also: read at 38.3 µM for the half of the compounds with a filed dose; 0% is about no effect
# Shiga inhibitor: Shiga toxin inhibition | Vero cells, Shiga toxin protein synthesis inhibition reporter | inhibition, % at 38.7 µM | actives 9.2% (n = 290,000); in the data active = inhibition mostly above about 28%, no sharp cut-off; inactive = mostly below about 43%; also: 0% is about no effect
# Numbers without * were called inactive; i = inactive; ? = inconclusive; nt = no result shown; + = active, no number; [ ] = dose if it differs, or a comment. Unless noted, calls follow the shape of the dose curve; as a rule, active = well fitted inhibition curve with a large enough effect; inconclusive = small, poorly fitted or top-dose-only effect, or another doubt; inactive = no such curve, though single readings can be large or run the other way.
SMILES,LmPK inh,Pf growth 48h,Pf growth 96h,CHX counter,Shiga inhibitor
CCCOC(=O)C[N+](C)(C)CCOC1CC2CCC1(C)C2(C)C (configuration not stated),-2%,1.9µM*,1.5µM*,0,5
Cc1nnsc1C(=O)NNc1ccc(C(C)C)cc1,-14%,125%,152%,40*,59*
COC(=O)c1cc(C)sc1NC(=O)CCc1ccccc1,5%,-3%,8%,-2,nt
COCCCNC(=S)N/N=C/c1ccc(N(C)C)cc1,1%,10%,0%,18,20
COC(=O)C1=C(C(=O)OC)SC2(S1)C(C(=O)OC)=C(C(=O)OC)SC1=C2c2cc(C)cc(C)c2NC1(C)C,-1%,5.9µM*,?,5,-11
COc1ccc(OC)c(NC(=O)COc2coc(CN3CCCc4ccccc43)cc2=O)c1,nt,10µM*,?,nt,nt
NNC(=O)CN1C(c2cccc(Cl)c2)=Nc2ccc(Br)cc2C1c1ccccc1 (configuration not stated),9%,1.9µM*,90%,-6,-14
CC1CC2(CCCC2)Nc2ccc(F)cc21 (configuration not stated),0%,-6%,3%,-7,26
CC1=C(C(=O)OC(C)C)C(c2ccc(N(C)C)cc2)C2=C(CC(C)(C)CC2=O)N1 (configuration not stated),2%,?,-1%,-1,21
Nn1c(SCc2cccc(F)c2)nnc1-c1cccnc1,-2%,56%,82%,14,24
CN(C)c1nc(-c2ccccc2)nc(-c2ccc(Cl)cc2)c1C#N,-3%,17%,nt,7,-26
C=CCn1c(SC2CCOC2=O)nc2sc(C)c(C)c2c1=O (configuration not stated),2%,12%,13µM*,-3,0
COc1ccc2nc(NC(=O)CSc3nnnn3C)sc2c1,0%,19%,-21%,28*,46*
O=C(Nc1nsc(-c2ccccc2)n1)c1ccc(F)cc1,-3%,166%,?,32*,74*
Cc1ccc2nc(SCc3cn4cccnc4n3)[nH]c2c1,3%,18%,106%,14,27
O=[N+]([O-])c1cccnc1SCc1ccccc1,3%,nt,0%,10,21
CCN1C(=S)SC(=O)C1=C1C=C(C)N(CCO)C(C)=C1,5%,nt,27%,71*,125*
COc1ccc(/C=C/C(=O)C(C(N)=O)=C2SCCS2)cc1,-1%,-27%,-29%,31*,49*
CC1=NN(c2ccccc2)C(=O)C1C(=O)C(=O)Nc1ccc(F)cc1 (configuration not stated),-2%,365%,199%,30*,79*
CCOC(=O)c1c(C)[nH]c(C(=O)COC(=O)[C@H](C)NC(=O)c2ccccc2Cl)c1C,3%,29%,17%,28*,49*
CCCc1ccc(-c2cc(C(=O)NCCc3ccc(S(N)(=O)=O)cc3)c3ccccc3n2)cc1,-1%,167%,i,54*,95*
Cc1cccc(OCC(=O)Nc2cc(S(=O)(=O)N3CCCCC3)ccc2N2CCN(C)CC2)c1,7%,?,?,-6,-14
S=C(NCCCn1ccnc1)NC1CCCCC1,-2%,-3%,-18%,-6,-11
O=C(Nc1ccc2c(c1)OCCO2)c1cc(-c2ccccc2)nc2ccccc12,-7%,?,?,16,-16
Cc1cccnc1NC(=O)CCC(=O)c1cccs1,nt,-12%,-11%,nt,nt
SMILES,LmPK inh,Pf growth 48h,Pf growth 96h,CHX counter,Shiga inhibitor
C/C(=N\NC(=O)c1c(Cl)c(C)nn1C)c1cccc(NC(=O)C2CCCC2)c1,2%,-23%,?,14*,38
O=C(NCCC1=CCCCC1)C1CCC(CNc2c(N3CCCCC3)c(=O)c2=O)CC1 (configuration not stated),5%,9.3µM*,?,0,3
O=C(Nc1ccc(C(=O)N2CCOCC2)cc1)Nc1cccc(Cl)c1,-18%,86%,?,44*,65*
COc1ccc(-c2cc(C(F)F)n3ncc(C(=O)N4CCc5ccccc54)c3n2)cc1,-1%,?,1%,-1,2
Nc1nc(-c2ccc(Cl)cc2)c(S(=O)(=O)c2ccccc2)s1,-7%,32%,7%,-1,38
O=C(Nc1ccccc1C(=O)O)c1cncc(Br)c1,-27%,6%,nt,-2,-12
CC(=O)Nc1ccc(/C(C)=N/NS(=O)(=O)c2ccccc2)cc1,-7%,23%,46%,23*,7
CCCCCCn1c(/C=C/c2ccccc2)nc2ccccc21,nt,nt,nt,47*,101*
CN1CCc2ccc(NC(=O)c3ccc(C(F)(F)F)cc3)cc2C1,-4%,?,-35%,14*,25*
Cc1cccc(NC(=O)CNC(=O)CN2CCN(C)CC2)c1C,nt,-13%,?,nt,nt
COC(=O)Cc1ccc(NC(=O)c2ccc(C)c(C)c2)cc1,0%,nt,?,45*,51*
CCOC(=O)C1=C(COC(=O)c2ccc(Cl)cc2[N+](=O)[O-])NC(=O)NC1C (configuration not stated),nt,19%,35%,nt,nt
O=C(N/N=C/C(Cl)=C/c1ccccc1)c1ccccc1F,8%,-35%,?,56*,80*
C=C1CC2C(=O)N(Cc3ccccc3)C(C(=O)O)C1N2C(=O)OC(C)(C)C (configuration not stated),nt,nt,nt,-1,10
COc1ccccc1C1NC(=O)NC(C)=C1C(=O)OC1CCC(C)CC1 (configuration not stated),0%,14%,49%,-3,6
COCCn1c(N)c(C#N)c2nc3ccccc3nc21,1%,-4%,nt,-3,-20
O=C(NCc1ccccc1)N1CCOCC1,2%,8%,-2%,-2,-10
O=C(Nc1ccc(-c2nc3ccccc3s2)c(O)c1)C1=COCCO1,-2%,87%,180%,131*,73*
Cc1ccc(-c2nc(SC(C)C(=O)c3c(N)n(C)c(=O)n(C)c3=O)n[nH]2)cc1 (configuration not stated),nt,-2%,-15%,nt,nt
CCOc1ccc(OCCSc2nnnn2C2CCCCC2)cc1,-3%,11%,10µM*,-2,-3
C/C(=N\Nc1ccc2nncn2n1)c1cccs1,-15%,72%,87%,41*,21
CC1CCc2sc(-c3n[nH]c(=S)o3)cc2C1 (configuration not stated),?,225%,171%,19*,41*
Cc1ccnc(N2CCC(C(=O)NNC(=O)COc3cccc4ccccc34)CC2)n1,0%,1%,?,-1,9
CCc1nn(CC(=O)NCCC2=CCCCC2)c(=O)c2cc3cc(F)ccc3n12,-1%,2%,?,1,-6
CC(C(=O)O)N(c1ccccc1Cl)S(C)(=O)=O (configuration not stated),nt,?,55%,nt,nt
CCOC(=O)c1c(NC(=O)CN2CCN(C(=O)c3ccco3)CC2)sc(C)c1C,-6%,?,21%,-4,-5
CSc1ccc(S(=O)(=O)NC2CC3CCC2C3)cc1 (configuration not stated),0%,-10%,?,-1,nt
